The list is not random: actives were taken first. Their share in the collection is about 12%.
Cycloheximide cs: counter-screen hit for Shiga toxin inhibitors, cycloheximide. cell reporter, cycloheximide protein synthesis inhibition counterscreen. 12% of 300,000 active. max response, %; in the data active = max response mostly above about 13%, no sharp cut-off; inactive = mostly below about 14%; note: read at 38.3 µM for the half of the compounds with a filed dose
Shiga toxin inh: inhibitors of Shiga toxin in Vero cells; 9.2% of 290,000 active; Vero cells, Shiga toxin protein synthesis inhibition reporter; inhibition, % at 38.7 µM; in the data active = inhibition mostly above about 28%, no sharp cut-off; inactive = mostly below about 43%
NS1 function inh: influenza NS1 inhibition; 0.4% of 270,000 active; Potency, µM (doses to about 46.1 µM); note: actives are rising curves; nearly all actives have a fitted effect of over 50% in size
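In this qHTS, NS1 from influenza A is expressed in budding yeast, where it slows growth. Cells are switched from glucose to 2% galactose medium (pH 6.0, -URA), treated with compound, and growth recovery is read at OD600.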
SARS PLP yeast: inhibitors of SARS-CoV papain-like protease in yeast | Potency, µM (top dose mostly 32.9 µM), actives largely listed as activators | 0.19% of 330,000 active | S. cerevisiae expressing SARS-CoV PLpro, growth rescue | AID 485353; note: nearly all actives have a fitted effect of over 55% in size
A number is an active result; – = inactive; ? = inconclusive; · = no result given; + = active, no number. Unless noted, calls come from the whole dose curve.

SMILES	Cycloheximide cs	Shiga toxin inh	NS1 function inh	SARS PLP yeast
COCCN(C(=S)Nc1ccc(C)cc1C)C(C)c1ccco1 (stereo not given)	19	–	·	–
CC1CCCCN1C(=O)CSc1ccc(-c2ccc(F)cc2)nn1 (stereo not given)	18.9	–	–	–
CC(C)(C)c1ccc(S(=O)(=O)N2CCN(CC(=O)N3CC(=O)Nc4ccccc43)CC2)cc1	·	·	·	–
CCOC(=O)CN1CCC(c2cc(-c3ccc(Cl)cc3)n[nH]2)CC1	–	–	–	–
CCC(=O)Nc1ccc(NC(=O)/C=C/c2ccc(Cl)cc2)cc1	–	–	–	–
COc1ccc(-c2cc(C(=O)NNC(=S)NC(=O)c3c(-c4ccccc4)noc3C)[nH]n2)cc1	19.4	106.3	–	–
Cc1ccc(-c2nnc(SCC(=O)N/N=C/c3ccc(C)s3)n2-c2ccc(C)cc2)cc1	–	–	–	–
O=C1c2sc3nc4ccccc4n3c2C(=O)N1c1ccccc1Cl	21	116	–	–
Cc1c(NC(=O)c2cc(Br)ccc2Cl)cccc1-n1cnnn1	·	·	·	–
COc1ccc(C2/C=C\C(c3ccc(OC)cc3)N(Cc3ccc(F)cc3)C(=O)C(=O)N2Cc2ccc(F)cc2)cc1 (stereo not given)	–	–	·	·
COc1n[nH]c(C(=O)Nc2nc3ccccc3s2)c1[N+](=O)[O-]	33	75	–	–
CCc1ccc(NS(=O)(=O)c2ccc3[nH]cc(C(=O)NCC4CCCO4)c(=O)c3c2)cc1 (stereo not given)	27	–	–	–
O=C(NCc1ccccc1)C1=C[C@H](c2ccc(Br)cc2)C[C@H](OCc2ccc(CO)cc2)O1	–	–	?	–
Cc1cc(C(=O)Nc2nc3ccc(Cl)cc3s2)nn1C	24	92	–	–
CN1C(=O)C(=Cc2coc3ccccc3c2=O)C(=O)N(C)C1=O	20.3	–	–	–
CC(=O)OCCc1[nH]c2ccccc2c1C	–	–	–	–
CC1C/C(=N/O)C(C)CN1 (stereo not given)	–	–	–	–
COc1ccc(-c2nc3ccccc3n2Cc2ccccc2)cc1	25.2	–	–	–
CCN(CC)S(=O)(=O)c1cccc(NC(=O)c2ccc(SC)cc2OC)c1	–	–	·	–
COc1ccc(CN=C2NN=C(c3ccccc3)CS2)cc1	48	101	·	–
Cc1ccc(NC(=O)C2CC2c2ccccc2)c([N+](=O)[O-])c1 (stereo not given)	35	34	–	–
CC1CCC(C(C)C)C(=O)/C1=C/c1ccc(N)cc1 (stereo not given)	35	92	–	–
Cc1ccc2cc(CN(CC3CCCO3)C(=O)Nc3ccccc3F)c3nnnn3c2c1 (stereo not given)	45.0	83.6	·	–
O=C(Nc1ccc(N2CCOCC2)cc1)C1CCCCC1	–	85	–	·
COc1ccc(CNC(=O)CSc2ccsc2[N+](=O)[O-])cc1	34.2	84.1	·	–
SMILES	Cycloheximide cs	Shiga toxin inh	NS1 function inh	SARS PLP yeast
COC(=O)C1=C(C)NC(C)=C(C(=O)OC)C1c1ccccc1[N+](=O)[O-]	–	–	–	2µM
CC(=O)Nc1ccc(S(=O)(=O)N2CCN(CC(=O)NC3CCCC3)CC2)cc1	–	–	–	–
O=C(NCc1nc2ccccc2[nH]1)C1=C[C@H](c2ccc3c(c2)OCO3)C[C@H](OCCCCO)O1	–	–	–	–
Nc1nc(SCc2ccc(Cl)cc2Cl)ns1	–	–	–	–
CCOc1ccc(NS(=O)(=O)c2ccc(-c3ccc(=O)[nH]n3)o2)cc1	–	–	–	–
CCCCC(=O)Nc1cc2nn(-c3ccc(OC)cc3)nc2cc1C	–	–	–	–
C=CCN1CCN(C(c2cc(OC)ccc2OC)c2nnnn2CC2CCCO2)CC1 (stereo not given)	–	–	–	–
O=C(O)c1ccccc1/C=N\N=C1c2ccccc2-c2ccccc21	·	·	–	·
COc1ccc(/C(N)=N/OC(=O)CC2CCCCC2)cc1OC	49.5	55.1	–	–
O=C(NC1CC(=O)N(c2ccc3c(c2)OCCO3)C1)N1CCC(O)CC1 (stereo not given)	·	·	·	–
O=C(N/N=C/c1cccnc1)c1ccc2ccccc2c1O	20	38	–	·
CCN(CC)S(=O)(=O)c1ccc2[nH]c(=O)[nH]c2c1	–	–	–	–
CC(=O)Nc1ccc2nc(C3CC3)n(Cc3ccc(Cl)cc3)c(=O)c2c1	23	49	·	–
O=C1C=C(c2ccc(Cl)c(C(F)(F)F)c2)C[C@@H](c2ccc3c(c2)OCO3)C1	·	·	·	–
Oc1ccc(Cl)cc1-c1cc(-c2ccco2)[nH]n1	30	57	–	–
CCC(=O)Nc1sc2c(c1C#N)CCC2	–	–	·	–
COc1cc2nc(CSc3nc(-c4ccc(F)cc4)cs3)[nH]c(=O)c2cc1OC	–	–	–	–
CN1CCN(Cn2cc(/C=C/C(=O)c3ccccc3)c3ccccc32)CC1	33.5	61.1	–	–
Cc1cccc(Nc2nc(N)nc(CC(=O)CSc3ccc(Cl)cc3)n2)c1	–	–	–	–
COc1ccc(CC(=O)N2CCN(c3ccccc3)CC2)cc1OC	–	–	–	–
CSc1ccc(/C=N/Nc2ccc(Cl)c(C(=O)O)c2)cc1	52	189	·	–
COc1cccc(C(=O)N2CCN(Cc3ccc(OC)cc3OC)CC2)c1	–	·	–	–
O=C(O)c1cccc(N/N=C/c2ccc(F)c(F)c2)c1	95	+	·	–
Cc1cccc2cc(CNCC3CCCO3)c(Cl)nc12 (stereo not given)	–	–	–	–
O=C(Nc1nc2ccc(F)cc2s1)c1cccs1	50	126	·	–
SMILES	Cycloheximide cs	Shiga toxin inh	NS1 function inh	SARS PLP yeast
O=C(CSc1ccsc1[N+](=O)[O-])NCCc1ccc(Cl)cc1	–	–	–	–
COC(=O)c1ccc(Oc2nc(C(N)=O)cc(-c3ccccc3)n2)cc1	–	–	–	–
COc1ccc(Cn2ncc3c4sc(C)cc4n(C)c3c2=O)cc1F	–	–	·	·
COc1ccc(C(=O)c2ccc(-c3ccc(OC)cc3)nc2)cc1	–	–	–	–
CC1Cc2cc(S(=O)(=O)N3CCC(C(=O)NCc4ccco4)CC3)ccc2N1C(=O)C1CCC1 (stereo not given)	–	–	–	–
COCC(=O)N/N=C(\C)CC(=O)NCc1ccco1	–	–	·	–
Cc1nc(-c2ccccc2)sc1C(=O)O	31	84	·	–
NC(=O)c1c(NC(=O)C2CCCO2)sc2c1CCCC2 (stereo not given)	38	56	–	–
Cc1nc([N+](=O)[O-])cn1CC(=O)Nc1ccc(F)c(Cl)c1	–	–	–	–
O=C(COc1cccnc1[N+](=O)[O-])Nc1ccc2c(c1)CCC2	20	–	–	–
O=C(Nc1nc2ccc(C(=O)N3CCCCC3)cc2s1)C1CCCCC1	–	–	–	–
Cc1cccc(N2CC(C(=O)Nc3ccc4c(c3)OCCO4)CC2=O)c1C (stereo not given)	–	71.4	–	–
CC(C)OC(=O)c1ccc(NC(=O)CSc2nc3ncccc3[nH]2)cc1	22.9	46.0	–	–
O=C(N/N=C/c1ccncc1)c1cc2ccccc2cc1O	31.5	30.9	–	–
Cc1cc(C)n(-c2ccc(C(=O)Nc3ccc4c(c3)OCO4)cc2)n1	–	–	–	–
COc1ccc(/C=N/NC(=O)CCn2cnc3ccccc32)cc1	–	–	–	–
O=C(N/N=C1\CCc2ccccc21)c1ccc(O)cc1	43	57	–	–
O=c1[nH]c(-c2ccccn2)nc(C(F)(F)F)c1Br	–	–	–	–
O=C(COc1coc(CN2CCc3ccccc3C2)cc1=O)Nc1ccc(F)cc1F	·	·	·	–
O=C(COC(=O)c1cc(S(=O)(=O)N2CCOCC2)ccc1Cl)NCc1ccccc1	·	·	·	–
Cn1cccc1C(=O)NC(=O)COC(=O)c1ccccc1O	17	–	–	–
Clc1ccc(/C=N/N2CCN(Cc3ccccc3)CC2)cc1	17	–	–	–
Cc1cccc(-c2cc3nc(C)cc(NCCCn4ccnc4)n3n2)c1	–	–	–	–

Screening data (PubChem BioAssay)
